# From PMC7819943, “Rice protein-binding microarrays: a tool to detect cis-acting elements near promoter regions in rice”
# The full ranking holds about 68,000 sequences; the median of “fluorescence intensity (a.u.)” is about 9,100, and the highest 2% start at about 16,000. Shown is part of a subset that was picked to be rich in the highest values.
# Target: OsWRKY34 (Oryza sativa, UniProt Q0JBA9 1-250)
# Assay: protein-binding microarray (RPBM); PBS, 2% BSA, 51.3 ng/ul salmon testes DNA, 50 uM zinc acetate, 200 nM TF, 25 C, 1 h; high values mean tight binding
# Settings: protein: recombinant; tags: N-terminal polyhistidine and DsRed monomer fusion (pET32a); label: CyDye5-dUTP incorporated in the synthesized complementary strand; 3' TTTTT single-stranded linker to array surface; dsDNA, one strand shown
# Outline: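 Binding signal is defined as the fluorescence intensity of each feature in arbitrary units, read on an Axon 4000B scanner. Transcription factors with N-terminal polyhistidine and DsRed fusions came from E. coli BL21-CodonPlus and were purified on Ni–NTA. They were incubated at 200 nM for 1 h at 25 °C on a custom Agilent array that had been made double-stranded with Cy5-dUTP, with 50 µM zinc acetate present, and the array was washed.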
# Chain of OsWRKY34 (Q0JBA9 entry or part of it): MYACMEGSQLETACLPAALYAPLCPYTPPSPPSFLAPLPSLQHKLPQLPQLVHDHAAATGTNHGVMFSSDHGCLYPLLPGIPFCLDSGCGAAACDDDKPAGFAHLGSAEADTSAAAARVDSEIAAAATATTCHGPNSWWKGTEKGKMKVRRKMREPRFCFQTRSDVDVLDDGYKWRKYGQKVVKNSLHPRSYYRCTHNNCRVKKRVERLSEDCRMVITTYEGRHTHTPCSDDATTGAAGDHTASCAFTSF
row,Sequence,binding signal
1,TTTATTATTAGTCTAAGTTTAATACTTCTTATTAGTGTCACGGAGTCACCTAGTGCAG,8180 fluorescence intensity (a.u.)
2,CTCGACCACACATATATGTTCGATACATTCCATATCTTCCCGGAGTCACCTAGTGCAG,10700 fluorescence intensity (a.u.)
3,TTTGCAGGTTTCGTTTGCATTTGCGGGGCGGGCATATATGCGGAGTCACCTAGTGCAG,21600 fluorescence intensity (a.u.)
4,TTCCTTTTTCATCTTCTTTTCACATTTTTTCTTTATTTTTCGGAGTCACCTAGTGCAG,12400 fluorescence intensity (a.u.)
5,AAAATAGGCCAATAGGGTGTTGAGAGAAAAGGAGATATATCGGAGTCACCTAGTGCAG,17500 fluorescence intensity (a.u.)
6,ATACGTCATTTGTATTTGAGTCGGTTTTTAAGTTCCTCCGCGGAGTCACCTAGTGCAG,12200 fluorescence intensity (a.u.)
7,GGGGCGTCCCGGGAGGGGAGGGAGATGGGGAGGGAGCGGACGGAGTCACCTAGTGCAG,16800 fluorescence intensity (a.u.)
8,CCGCCGGACTCTCAAAATCCCAAGTCTCAACTCGATCAGCCGGAGTCACCTAGTGCAG,8170 fluorescence intensity (a.u.)
9,CGCTGTTGACTTTTTTAAAAATGTTTGACCGTTCATCTTACGGAGTCACCTAGTGCAG,33600 fluorescence intensity (a.u.)
10,GGTTTTCCCTGGATGCCGAGAGGGTTTGGGTGCGCGCCGCCGGAGTCACCTAGTGCAG,8910 fluorescence intensity (a.u.)
11,AAATGTGGTTTTGATGGTTTCCAACATATATTTATCGGTTCGGAGTCACCTAGTGCAG,8570 fluorescence intensity (a.u.)
12,ATGGCATTGAGCATTACAGTTGAATTTGTGTAGTTTTTAGCGGAGTCACCTAGTGCAG,8390 fluorescence intensity (a.u.)
13,GGCTTTTGGTTTCTTGGTGGTTGTGGATTTTTTTTTTTTGCGGAGTCACCTAGTGCAG,12300 fluorescence intensity (a.u.)
14,CCTATTCTAACACTGACGGGTGGGTCTCACAGGGTGACTCCGGAGTCACCTAGTGCAG,16900 fluorescence intensity (a.u.)
15,GAATCTGCTTCTCATTCTTTTTTTCTTGCTGATCATCATGCGGAGTCACCTAGTGCAG,10200 fluorescence intensity (a.u.)
16,GGGTGGGCGTGATGGAGTTGGGTCGGCCGGGGTGTCCGGTCGGAGTCACCTAGTGCAG,14500 fluorescence intensity (a.u.)
17,CGGGCGGGTCAAGGTCTCCTCCTCTCTCGTCGGCGACCTCCGGAGTCACCTAGTGCAG,10900 fluorescence intensity (a.u.)
18,CGAACCAAGACAAGAAAATAGAACCATCCTATCTATCAGGCGGAGTCACCTAGTGCAG,11500 fluorescence intensity (a.u.)
19,TCAAACGATGCCATTCACCACGTGCCACTTTATATCAAACCGGAGTCACCTAGTGCAG,11700 fluorescence intensity (a.u.)
20,GGTGGGTTTCGTGGTACGGCTCGCTCTCGTGGTGGGGAATCGGAGTCACCTAGTGCAG,19700 fluorescence intensity (a.u.)
21,GTTCCTGATATGTTTTTTTGTTGGTTGCAGGATGGCAAGACGGAGTCACCTAGTGCAG,8880 fluorescence intensity (a.u.)

row,Sequence,binding signal
1,GTGTGTTGGTTGTCACAGTACTGTGTGGTGGTGGTGGAAGCGGAGTCACCTAGTGCAG,9220 fluorescence intensity (a.u.)
2,GGCGGCATCTCGCTCTACCGCGGGTGGGGCTTCGACTCCGCGGAGTCACCTAGTGCAG,12100 fluorescence intensity (a.u.)
3,GCGGCGGTGGGGATGGGGATAGGGCGGCGGCGGCGGATGGCGGAGTCACCTAGTGCAG,13600 fluorescence intensity (a.u.)
4,CCTTGTTTGCTCGGTTTTTGTAAGTTGAGGGACGGGTCATCGGAGTCACCTAGTGCAG,18700 fluorescence intensity (a.u.)
5,AGGGCGCCGTCGTTCGTCATGCTGCTTCCGCCGCATCCTGCGGAGTCACCTAGTGCAG,9240 fluorescence intensity (a.u.)
6,TTGCTTTTGTGTTCGGTTTTTCTATTTTTTCTATTTTCTTCGGAGTCACCTAGTGCAG,13700 fluorescence intensity (a.u.)
7,TTCTTTTCTTTTTCTTTTTCGTTTTCTTCTTATTCTTTTTCGGAGTCACCTAGTGCAG,12900 fluorescence intensity (a.u.)
8,CAATCACATCCGCGCGCATTTGGCCTGCGCCTTCAAATTTCGGAGTCACCTAGTGCAG,12700 fluorescence intensity (a.u.)
9,ACCGGCTCTCTAATCCTTAAATTCTGGCTTTGCTGCTAGTCGGAGTCACCTAGTGCAG,9240 fluorescence intensity (a.u.)
10,CCTTATACTGTCTCACTTGTCTCACACTGAAACCGTTTTCCGGAGTCACCTAGTGCAG,8410 fluorescence intensity (a.u.)
11,GCTATGTAATGTCCCATCCGTGCTGTATAGTTTGGGTTTTCGGAGTCACCTAGTGCAG,17200 fluorescence intensity (a.u.)
12,TAGAGGGATGGGCTATTAAGTGTTTTATTTGGTTGGGAGACGGAGTCACCTAGTGCAG,15200 fluorescence intensity (a.u.)
13,CGCCGCCGCCCTCACCCTCGCCGCCGCGCATCCCGCGGTCCGGAGTCACCTAGTGCAG,8120 fluorescence intensity (a.u.)
14,TCGGTACTCTTGCTGAAGCAATCCTTTCTTCCTTGCCTAACGGAGTCACCTAGTGCAG,9140 fluorescence intensity (a.u.)
15,ATGTATTGGTGTTATGCCTTCTGTTTATTTTATTTGCTCCCGGAGTCACCTAGTGCAG,8730 fluorescence intensity (a.u.)
16,AGCTGGATTACCCTTTATACATTTTACTTTAATCTCTTTGCGGAGTCACCTAGTGCAG,10900 fluorescence intensity (a.u.)
17,ATTTAAAATAGTTTGACTTTGACCAAAGTCAAAACATCTTCGGAGTCACCTAGTGCAG,13500 fluorescence intensity (a.u.)
18,GGGGAGTTGGGATTTTTGGCGATGTGGGTTTCGTACACCGCGGAGTCACCTAGTGCAG,9870 fluorescence intensity (a.u.)
19,AAGACACAGCTTCAACACGTAACCTATGCACTACACACTACGGAGTCACCTAGTGCAG,11700 fluorescence intensity (a.u.)
20,GGGTTGGTCCGCGTTCTTGCCTCCTGGTTGGCCGATGTTTCGGAGTCACCTAGTGCAG,15700 fluorescence intensity (a.u.)
21,CTCTCTACGGCTAGCTACTCCCATTTGTGGTCAACACCTCCGGAGTCACCTAGTGCAG,10500 fluorescence intensity (a.u.)

row,Sequence,binding signal
1,CCACTCACTCTGTGTTTCACTTGCTGCCTTTCAGTTGCAACGGAGTCACCTAGTGCAG,8820 fluorescence intensity (a.u.)
2,GAGCTTATAGGGTGGGTTGTGTCCATGGAGTAACTATTATCGGAGTCACCTAGTGCAG,18600 fluorescence intensity (a.u.)
3,GGGATTTCATATATCTGGTTTTGCGGTTGGGGACGATTTTCGGAGTCACCTAGTGCAG,12300 fluorescence intensity (a.u.)
4,GCTGTGGTCATGGACAGGGGACGGGCTGGGGTCGTCGCGCCGGAGTCACCTAGTGCAG,8090 fluorescence intensity (a.u.)
5,GCTGTCGTTGAATTTTTGTTTGTTTTCTTGGCGTGTTGCACGGAGTCACCTAGTGCAG,13300 fluorescence intensity (a.u.)
6,TGTTCTGTGAGAATAGTTTCGTCCGTCTTGTTTTCTCCTGCGGAGTCACCTAGTGCAG,8470 fluorescence intensity (a.u.)
7,CTCGTCGTCGCCTCCGCTCCTTGCGCCATCTCGCGGCGCCCGGAGTCACCTAGTGCAG,9480 fluorescence intensity (a.u.)
8,GACACGGAAAATCATGGTTTGACTTTTTTTTTTGGGACGGCGGAGTCACCTAGTGCAG,19400 fluorescence intensity (a.u.)
9,ATCAACCATGAACCATCCGCGCCCGCGCACCTCCTCCTCTCGGAGTCACCTAGTGCAG,8100 fluorescence intensity (a.u.)
10,TGTGCAGTTTTGCTGTTTATGACTAGTTTACCTGTTGTCTCGGAGTCACCTAGTGCAG,10800 fluorescence intensity (a.u.)
11,TCGCTGCTCTGCCCTTTTCCCTTTTTTTTTCTTTCTTCATCGGAGTCACCTAGTGCAG,10200 fluorescence intensity (a.u.)
12,AATTTATAACCGTGACCTGCTGCCATATGCTAACCGTTTACGGAGTCACCTAGTGCAG,8260 fluorescence intensity (a.u.)
13,AGATGACGCCATTGACTTTTTCTCACATGTTTGACCATTCCGGAGTCACCTAGTGCAG,15800 fluorescence intensity (a.u.)
14,ATACCGTGATTGGGATTACCTGTGACCTTGCCTATTTGACCGGAGTCACCTAGTGCAG,9120 fluorescence intensity (a.u.)
15,CATCTGTCTCTGGATCTCTGCATATCTCCTCTTCTGTGATCGGAGTCACCTAGTGCAG,17200 fluorescence intensity (a.u.)
16,GCGGCAGGTTTCGGCGGCGGGGCGGGCGGCAGGTGTCGGCCGGAGTCACCTAGTGCAG,20000 fluorescence intensity (a.u.)
17,GCGAGGTCGGGGAGGTGGGTGCACAGTGCCCTGCGAGATGCGGAGTCACCTAGTGCAG,8120 fluorescence intensity (a.u.)
18,ACGCCGTTGATTTTTTTAAACATATTTGACCGTTCGTCTTCGGAGTCACCTAGTGCAG,11400 fluorescence intensity (a.u.)
19,CTCATCTCACCCGTCACTACTGCACTGCGCACCATTGCCGCGGAGTCACCTAGTGCAG,8540 fluorescence intensity (a.u.)
20,GAAATATCAACAACCCTATAAAAAAAGTCAACCCATGTACCGGAGTCACCTAGTGCAG,9120 fluorescence intensity (a.u.)
21,AGGCGGCGGGGTGGCGGTGGTGGTGGTGGTGGTGGTGATGCGGAGTCACCTAGTGCAG,19000 fluorescence intensity (a.u.)

row,Sequence,binding signal
1,TGGTGTCTCATAATTCTCTACATGGTATCAAATACTGGTTCGGAGTCACCTAGTGCAG,9610 fluorescence intensity (a.u.)
2,GGGAGAGGGGTGTGGGGCGGAGAGGGAGAGGGAGATGGGACGGAGTCACCTAGTGCAG,9680 fluorescence intensity (a.u.)
3,TTGTGCTGGTTTTGGTTTTGGTTTTGGGTTGCATGTATGTCGGAGTCACCTAGTGCAG,9790 fluorescence intensity (a.u.)
4,CTCGTCTGTTTTGTTTTCCCCTCCGACTCCGACTCCGATCCGGAGTCACCTAGTGCAG,8180 fluorescence intensity (a.u.)
5,GCTACTATCAAGTCATAAGCTTACTACCAAGTTATAGCACCGGAGTCACCTAGTGCAG,8320 fluorescence intensity (a.u.)
6,TTCACCCCGCTGCTCCGACGTCCTAGCCATCGCCGCCGCCCGGAGTCACCTAGTGCAG,8600 fluorescence intensity (a.u.)
7,CTTGCTCTCCTCTCTCGTGCTCCATCGATCGATCGATCTCCGGAGTCACCTAGTGCAG,9660 fluorescence intensity (a.u.)
8,TACTCCCTCCGTATTTTAATGTATGACGCCGTTGACTTTTCGGAGTCACCTAGTGCAG,13900 fluorescence intensity (a.u.)
9,AGAATCTGACGTTTTATTTCTGAAACTTTCTTTGCATGCACGGAGTCACCTAGTGCAG,8030 fluorescence intensity (a.u.)
10,GTTGCAAAAGAGGCCTCTGACATGGTTCTTGCTGATGACACGGAGTCACCTAGTGCAG,8450 fluorescence intensity (a.u.)
11,CTACTATCATATTTTTTAATAGATGACTCCGTTGACTTTTCGGAGTCACCTAGTGCAG,16800 fluorescence intensity (a.u.)
12,GTCGATGTGTCTTTTGTGTGTAGTTCTTGTAATTGTTGTGCGGAGTCACCTAGTGCAG,8220 fluorescence intensity (a.u.)
13,GGAGCTAGTCCAACCTACCGCAGTCACACCACCCCGCTATCGGAGTCACCTAGTGCAG,9270 fluorescence intensity (a.u.)
14,TCTCTCGTTTTCCACACACACGTTTTTTAAACTGCTAAACCGGAGTCACCTAGTGCAG,10200 fluorescence intensity (a.u.)
15,ATATTGTTGACTTTTTAGCACATGTTTAACCGTTCATCTTCGGAGTCACCTAGTGCAG,19600 fluorescence intensity (a.u.)
16,CCTTCGACCCGTCCCCTCACAAACGGCCGTTTCCCTCCCGCGGAGTCACCTAGTGCAG,9230 fluorescence intensity (a.u.)
17,GCGGAGGAGGGCGGGAGGAAGCGGGTGGCGGCGGCGGAGTCGGAGTCACCTAGTGCAG,10900 fluorescence intensity (a.u.)
18,TCGCCGGCGGAGGAGTTGGTGTGGAGAGGGCGGGGAGATGCGGAGTCACCTAGTGCAG,9560 fluorescence intensity (a.u.)
19,GCGGCGGCGGGGCGGCGTCGGGGAGGGAGGAGGAGCAGTGCGGAGTCACCTAGTGCAG,10700 fluorescence intensity (a.u.)
20,GGGTTATTCTTTGCATGATATTTGACGTTTTTTCTCGCTGCGGAGTCACCTAGTGCAG,9920 fluorescence intensity (a.u.)
21,TTTCTTGGCTGGTTTGGTTGTGGATTGGATTGGATTGGGTCGGAGTCACCTAGTGCAG,16100 fluorescence intensity (a.u.)
